# The panel holds about 79,000 compounds, 15% with a hit somewhere; the sample as a whole holds those more often. A number with no mark means an inactive call. Activity calls are given as the source filed them. No stated cut-off is given here; in the data, active means growth inhibition above about 70%; inactive means the rest.
# How the values were obtained:
# [1] = NCI Yeast Anticancer Drug Screen. Data for the rad52 strain (AID 147);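 further: 0% = growth of vehicle-treated control cultures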; conditions: S. cerevisiae rad52 mutant growth inhibition, stronger effect = higher value
# In short: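 Screen used a yeast mutant impaired in DNA repair. After compound exposure, growth was measured. Values reflect inhibition compared with vehicle-treated cells.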
# [2] = NCI Yeast Anticancer Drug Screen. Data for the wt1 strain (AID 149);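 further: 0% = growth of vehicle-treated wt1 cultures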; conditions: S. cerevisiae wt1 strain (SPY 50644) growth inhibition, stronger effect = higher value
# In short: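 wt1 strain grown with compound or vehicle; inhibition taken from the growth difference.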
# [3] = NCI Yeast Anticancer Drug Screen. Data for the rad50EPP+ strain (AID 151);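 further: 0% = growth of vehicle-treated control cultures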; conditions: S. cerevisiae rad50 mutant strain, stronger effect = higher value
# In short: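 Exposing the rad50EPP+ strain to each compound, growth was compared with vehicle-only cultures to give inhibition.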
# [4] = NCI Yeast Anticancer Drug Screen. Data for the rad50 strain (AID 155);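 further: 0% = growth of vehicle-only cultures of the same strain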; conditions: S. cerevisiae rad50 strain growth inhibition, stronger effect = higher value
# In short: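 DNA repair mutant yeast, compound exposure, growth read-out; inhibition is taken relative to vehicle.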
# [5] = NCI Yeast Anticancer Drug Screen. Data for the mec2-1 strain (AID 157); conditions: S. cerevisiae mec2-1 strain, stronger effect = higher value
# In short: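 Readout is yeast growth inhibition, normalised to vehicle-treated controls, in the mec2-1 strain exposed to compound.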
# [6] = NCI Yeast Anticancer Drug Screen. Data for the rad14 strain (AID 159);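 further: 0% = growth of vehicle-treated control cultures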; conditions: S. cerevisiae rad14 strain growth inhibition, stronger effect = higher value
# In short: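 DNA repair-defective yeast, compound-exposed; % growth inhibition derived by comparison with vehicle-treated controls.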
# [7] = NCI Yeast Anticancer Drug Screen. Data for the sgs1 mgt1 strain (AID 161);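 further: 0% = growth of cultures given vehicle only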; conditions: S. cerevisiae sgs1 mgt1 strain, stronger effect = higher value
# In short: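 Yeast cells carrying a defined DNA-repair defect were exposed to test compounds. Growth inhibition was measured relative to vehicle-treated controls.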
# [8] = NCI Yeast Anticancer Drug Screen. Data for the CLN2oe strain (AID 163);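 further: 0% = growth of vehicle-only control cultures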; conditions: S. cerevisiae CLN2oe strain, stronger effect = higher value
# In short: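 Values reflect how much compound exposure reduced yeast growth, referenced to vehicle-exposed cells. Assay organism is a strain with a defined genetic change affecting cell-cycle control.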
# [9] = NCI Yeast Anticancer Drug Screen. Data for the cln2 rad14 strain (AID 165);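 further: 0% = growth equal to vehicle treated cultures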; conditions: S. cerevisiae cln2 rad14 strain, stronger effect = higher value
# In short: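 Relative to vehicle controls, growth inhibition of compound-treated cln2 rad14 yeast was recorded.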
# [10] = NCI Yeast Anticancer Drug Screen. Data for the bub3 strain (AID 167); conditions: S. cerevisiae bub3 mutant strain, stronger effect = higher value
# In short: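 In this screen, a yeast mutant lacking normal mitotic checkpoint function is challenged with compound. Relative growth versus vehicle gives the inhibition value.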
# [11] = NCI Yeast Anticancer Drug Screen. Data for the wt2 strain (AID 169);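 further: 0% = growth of vehicle-treated yeast cultures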; conditions: S. cerevisiae wt2 strain growth inhibition, stronger effect = higher value
# In short: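 Values express reduction in yeast growth under compound treatment, referenced to vehicle-treated cells.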
# [12] = NCI Yeast Anticancer Drug Screen. Data for the mlh1 strain (AID 171);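 further: 0% = growth of vehicle-treated control cultures of the same strain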; conditions: S. cerevisiae mlh1 strain growth inhibition, stronger effect = higher value
# In short: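 Steps: expose the defined-mutant yeast strain to compound; expose a parallel culture to vehicle; measure growth; express compound effect as inhibition relative to the vehicle culture.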
# [13] = NCI Yeast Anticancer Drug Screen. Data for the sgs1 strain (AID 173);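 further: 0% = growth of vehicle-only control cultures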; conditions: S. cerevisiae sgs1 mutant, stronger effect = higher value
# In short: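 Treat defined-mutant yeast with compound; measure growth; calculate inhibition relative to vehicle-treated cells.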
# [14] = NCI Yeast Anticancer Drug Screen. Data for the mlh1 rad18 strain (AID 175); conditions: S. cerevisiae mlh1 rad18 strain growth inhibition, stronger effect = higher value
# In short: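 Test agents were incubated with a yeast strain of defined genotype (DNA damage repair defect). Inhibition of growth was derived by comparison with vehicle-exposed cultures.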
# [15] = NCI Yeast Anticancer Drug Screen. Data for the rad18 strain (AID 177); conditions: S. cerevisiae rad18 mutant growth inhibition, stronger effect = higher value
# In short: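 A genetically defined yeast mutant impaired in DNA damage repair was treated with test compounds, then its growth was measured against cultures receiving vehicle alone.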
# [16] = at 5.0 µM (retest, dose inferred, filed as 0.5)
# [17] = at 50.0 µM (retest, dose inferred, filed as 5.0)
smiles,measurement,setting,value
Nc1cc2ccccc2cc1N,growth inhibition,[1]; at 1.2 µM,-47%
same,growth inhibition,[1]; at 3.7 µM,-35%
same,growth inhibition,[1]; at 11.0 µM,-41%
same,growth inhibition,[1]; at 33.0 µM,-39%
same,growth inhibition,[1]; at 100.0 µM,25%
same,growth inhibition,[2]; at 1.2 µM,-28%
same,growth inhibition,[2]; at 3.7 µM,-14%
same,growth inhibition,[2]; at 11.0 µM,-17%
same,growth inhibition,[2]; at 33.0 µM,3%
same,growth inhibition,[2]; at 100.0 µM,20%
same,growth inhibition,[3]; at 1.2 µM,-37%
same,growth inhibition,[3]; at 3.7 µM,-13%
same,growth inhibition,[3]; at 11.0 µM,40%
same,growth inhibition,[3]; at 33.0 µM,59%
same,growth inhibition,[3]; at 100.0 µM,76% (active)
same,growth inhibition,[4]; at 1.2 µM,-33%
same,growth inhibition,[4]; at 3.7 µM,-23%
same,growth inhibition,[4]; [16],14%
same,growth inhibition,[4]; at 11.0 µM,-26%
same,growth inhibition,[4]; at 33.0 µM,12%
same,growth inhibition,[4]; [17],17%
same,growth inhibition,[4]; at 50.0 µM,89.3% (active)
same,growth inhibition,[4]; at 100.0 µM,63%
same,growth inhibition,[5]; at 1.2 µM,-41%
same,growth inhibition,[5]; at 3.7 µM,-45%
same,growth inhibition,[5]; [16],4%
same,growth inhibition,[5]; at 11.0 µM,-46%
same,growth inhibition,[5]; at 33.0 µM,-35%
same,growth inhibition,[5]; [17],15%
same,growth inhibition,[5]; at 50.0 µM,91.5% (active)
same,growth inhibition,[5]; at 100.0 µM,-15%
same,growth inhibition,[6]; at 1.2 µM,-15%
same,growth inhibition,[6]; at 3.7 µM,-17%
same,growth inhibition,[6]; at 11.0 µM,-13%
same,growth inhibition,[6]; at 33.0 µM,-16%
same,growth inhibition,[6]; at 100.0 µM,6%
same,growth inhibition,[7]; [16],19%
same,growth inhibition,[7]; [17],26%
same,growth inhibition,[7]; at 50.0 µM,88.7% (active)
same,growth inhibition,[8]; at 1.2 µM,10%
same,growth inhibition,[8]; at 3.7 µM,4%
same,growth inhibition,[8]; at 11.0 µM,4%
same,growth inhibition,[8]; at 33.0 µM,23%
same,growth inhibition,[8]; at 100.0 µM,45%
same,growth inhibition,[9]; [16],21%
same,growth inhibition,[9]; [17],70% (active)
same,growth inhibition,[9]; at 50.0 µM,90.1% (active)
same,growth inhibition,[10]; at 1.2 µM,-35%
same,growth inhibition,[10]; at 3.7 µM,-36%
same,growth inhibition,[10]; [16],25%
same,growth inhibition,[10]; at 11.0 µM,-30%
same,growth inhibition,[10]; at 33.0 µM,-38%
same,growth inhibition,[10]; [17],95% (active)
same,growth inhibition,[10]; at 50.0 µM,90.5% (active)
same,growth inhibition,[10]; at 100.0 µM,24%
same,growth inhibition,[11]; at 1.2 µM,-18%
same,growth inhibition,[11]; at 3.7 µM,-18%
same,growth inhibition,[11]; at 11.0 µM,-25%
same,growth inhibition,[11]; at 33.0 µM,-34%
same,growth inhibition,[11]; at 100.0 µM,-28%
same,growth inhibition,[12]; at 1.2 µM,-22%
same,growth inhibition,[12]; at 3.7 µM,-22%
same,growth inhibition,[12]; at 11.0 µM,-18%
same,growth inhibition,[12]; at 33.0 µM,-11%
same,growth inhibition,[12]; at 100.0 µM,16%
same,growth inhibition,[13]; at 1.2 µM,13%
same,growth inhibition,[13]; at 3.7 µM,20%
same,growth inhibition,[13]; at 11.0 µM,16%
same,growth inhibition,[13]; at 33.0 µM,33%
same,growth inhibition,[13]; at 100.0 µM,63%
same,growth inhibition,[14]; [16],6%
same,growth inhibition,[14]; [17],40%
same,growth inhibition,[14]; at 50.0 µM,90.8% (active)
same,growth inhibition,[15]; at 1.2 µM,-22%
same,growth inhibition,[15]; at 3.7 µM,-26%
same,growth inhibition,[15]; at 11.0 µM,-16%
same,growth inhibition,[15]; at 33.0 µM,-1%
same,growth inhibition,[15]; at 100.0 µM,46%
